Screening results deposited in PubChem by National Center for Advancing Translational Sciences (NCATS).
HT1080NT lethal = kills 2HG-producing HT-1080-NT fibrosarcoma cells; Potency, µM (series often up to 46.1 µM), without a hit: at the highest dose activity, negative = less viability, usual class: cytotoxic; HT-1080-NT fibrosarcoma viability, CellTiter-Glo ATP luminescence, 48 h; 1.6% of 360,000 active;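 also: NT is the 2HG producing partner of a matched IDH1 knockdown line; potency is read from the fitted curve at half-maximal effect; 0% = DMSO-treated cells and -100% = media-only wells without cells; nearly all actives have a fitted effect of over 55% in size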
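Compounds were tested in concentration-response format on HT-1080-NT cells for 48 hours at 37 degrees C. Cell viability came from CellTiter-Glo luminescence; curves were classified by r2, response magnitude and activity.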
DT40 TDP1 no CPT = qHTS for Inhibitors of human tyrosyl-DNA phosphodiesterase 1 (TDP1): qHTS in cells in absence of CPT; 15% of 420,000 active; Potency, µM (titrated, usually from 46.2 µM), without a hit: at the highest dose activity change, negative = growth inhibition, most hits filed as inhibitors; DT40 Tdp1-/- hTDP1 cells, no CPT, ATP luminescence, 48 h; also: potency is read from the fitted curve at half-maximal effect; nearly all actives have a fitted effect of over 55% in size
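Seeded 400 DT40-hTDP1 cells/well (vehicle DMSO, no 20 nM CPT); pinned compounds; ≥48 hr at 37 °C; CellTiter-Glo luminescence as viability measure.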
IL-1B inflam inh = inhibitors of inflammasome signaling (IL-1 beta secretion); THP-1 LPS/ATP IL-1B secretion, AlphaLISA, 16 h; active compounds read low; activity change, % at 57.5 µM; 4.7% of 360,000 active; AID 743279; in the data active = activity change below about -50%; inconclusive = mostly about -30% to -49%
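Secreted IL-1B measured by AlphaLISA bead assay after 16 h compound exposure of THP-1 cells; compounds (final up to 57.5 uM) added 1 h before LPS (250 ng/mL) and ATP (1.25 mM) stimulation; lower signal means less secretion.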
TDP1 cell CPT = DT40-hTDP1 cell growth loss with CPT | 12% of 420,000 active | AID 686979 | chicken DT40 Tdp1-/-;hTDP1 cells + 20 nM CPT, ATP luminescence, 48 h | Potency, µM (top dose mostly 46.2 µM), for the others: at the top dose activity change, negative = growth inhibition, actives largely listed as inhibitors; also: potency is read from the fitted curve at half-maximal effect; nearly all actives have a fitted effect of over 55% in size
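Chicken DT40 Tdp1-/- cells complemented with human TDP1, 400 cells/well, exposed to compounds plus 20 nM camptothecin for at least 48 h at 37 C; viability read as ATP content by CellTiter-Glo luminescence.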
HT1080 IDH1KD tx = kills HT-1080 cells with IDH1 knockdown. AID 686971. HT-1080 IDH1 knockdown viability, ATP luminescence, 48 h. 2% of 360,000 active. Potency, µM (highest dose often 46.1 µM), for inactives: at the highest dose activity, negative = toxicity, most hits filed as cytotoxic;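 also: potency is read from the fitted curve at half-maximal effect; 0% = DMSO wells and -100% = cell-free medium wells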
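IDH1KD HT-1080 cells, 750/well, RPMI + 5% FBS; compound pinned after 2 h settling; 48 h, 37 °C; CellTiter-Glo luminescence; % activity normalised to DMSO and no-cell wells; curves fitted, classed by r2 and efficacy.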
12-LOX inh = blocks human arachidonate 12S-lipoxygenase. P18054. purified 12hLO, xylenol orange hydroperoxide absorbance. Potency, µM (doses to about 108 µM), inactives show top-dose activity change, negative = inhibition, most hits filed as inhibitors. 1.1% of 580,000 active; also: potency is read from the fitted curve at half-maximal effect
Target sequence (P18054 whole entry, looked up): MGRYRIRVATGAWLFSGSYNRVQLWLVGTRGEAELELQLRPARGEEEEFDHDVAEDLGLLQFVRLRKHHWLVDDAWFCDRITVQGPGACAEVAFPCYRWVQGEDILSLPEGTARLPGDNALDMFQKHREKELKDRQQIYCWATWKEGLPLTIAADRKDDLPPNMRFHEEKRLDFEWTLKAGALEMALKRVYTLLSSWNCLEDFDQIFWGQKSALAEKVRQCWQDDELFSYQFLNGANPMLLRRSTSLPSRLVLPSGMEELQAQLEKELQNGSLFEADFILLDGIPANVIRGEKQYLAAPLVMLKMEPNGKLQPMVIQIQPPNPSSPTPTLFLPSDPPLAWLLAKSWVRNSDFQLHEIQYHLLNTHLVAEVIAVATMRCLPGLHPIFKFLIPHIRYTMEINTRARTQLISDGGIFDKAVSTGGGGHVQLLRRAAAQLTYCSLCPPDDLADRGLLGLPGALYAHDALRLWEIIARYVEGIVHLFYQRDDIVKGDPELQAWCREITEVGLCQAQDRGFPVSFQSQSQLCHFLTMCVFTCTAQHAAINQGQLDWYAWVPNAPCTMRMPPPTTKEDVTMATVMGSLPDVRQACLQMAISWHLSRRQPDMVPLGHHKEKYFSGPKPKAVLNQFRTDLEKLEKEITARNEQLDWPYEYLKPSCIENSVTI
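Purified human 12hLO (150 nM final) in 25 mM Hepes, 0.01% Triton X-100, pH 7.0 was preincubated 15 min at room temperature with compound. Then 40 uM arachidonic acid was added, 30 min. Hydroperoxide was read by Fe-XO absorbance ratio 573/405 nm.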
* marks the source's active call; other numbers are inactive results; ? = inconclusive; . = no result shown; [ ] = dose if it differs, or a comment. This is one part of a sample in which hits are shown more often than they occur. Unless noted, calls follow the shape of the dose curve; as a rule, active = well fitted curve in the direction sought with a large enough effect; inconclusive = small, poorly fitted or top-dose-only effect, or another doubt; inactive = no such curve, though single readings can be large; an effect the other way counts as inactive or inconclusive. Unless noted, % is scaled to controls: 0 for no effect and ±100 for the full control effect.

SMILES | HT1080NT lethal | DT40 TDP1 no CPT | IL-1B inflam inh | TDP1 cell CPT | HT1080 IDH1KD tx | 12-LOX inh
Cn1ccnc1C(=O)c1cc(SCC(=O)NCc2ccccc2)nc2ccccc12 | 10.3µM* | 5.17µM* | 65.2 | 6.51µM* | ? | -1.1%
CCN(CC)c1cc(CCC(=O)NCCCN2CCOCC2)ccn1 | . | . | . | . | . | 1.7%
CC(C)(C)C1=C(C#N)C(c2cccnc2)C(C#N)=C(N)O1 (stereo not drawn) | 8.3% | ? | 0.5 | ? | 3.6% | ?
CC(C)C(NC(=O)c1ccc(C(C)(C)C)cc1)C(=O)NCc1ccccn1 (stereo not drawn) | 2.6%[9.24 µM] | ? | -20.3 | 9.2µM* | 3.2% | 2.7%
COc1cccc(-c2nc(-c3cc4ccccc4o3)cs2)c1OC | . | . | . | . | . | -23.8%
O=C1CN(CC(=O)Nc2cccc3ncccc23)CCN1 | . | . | . | . | . | 15.8%
CCO/N=C1\C(=O)N(c2ccccc2)c2ccccc21 | -2.0% | -25.7% | -51.0* | 5.8% | -0.4% | 0.9%
Cc1cc(NC(=O)c2ccc3c(c2)OCO3)ccc1NC(=O)c1ccco1 | ? | ? | . | ? | 18.4µM* | -1.2%
O=C(CCSc1ccc(Br)cc1)Nc1cccnc1 | -18.9% | 23.1µM* | 37.1 | 13.9% | -3.4% | -9.9%
Cc1n(-c2ccccc2)c2ccc(Cl)cc2[n+]1CCO | -1.1% | -9.7% | -10.4 | 11.2% | 1.9% | ?
COC(=O)C1=C(C)N(Cc2ccccc2)C(=S)N[C@H]1c1cccc(C(F)(F)F)c1 | -22.4% | ? | ? | ? | ? | ?
COCCCn1c(SCc2ccccc2)nc2cc(OC)c(OC)cc2c1=N | -29.2% | ? | -9.6 | 23.1µM* | -28.7% | -7.3%
COc1ccc(NC(=O)c2sc3nc(N4CCCC4)c4c(c3c2N)CC(C)(C)OC4)c(OC)c1 | -0.8% | -27.6% | ? | ? | -2.5% | 9.3%
Cc1cc(C)c(C)c(S(=O)(=O)NCc2ccncc2)c1C | -10.3% | 13µM* | -3.7 | 20.6µM* | ? | -3.8%
CCOCCCNc1nc(C(F)(F)F)nc2c1nnn2Cc1ccccc1Cl | ? | 14.6µM* | -20.3 | 18.4µM* | 0.0% | -0.1%
CCCC(NC(=O)CCc1c(C)c2cc3c4c(oc3c(C)c2oc1=O)CCCC4)C(=O)O (stereo not drawn) | -28.4% | -10.5% | 21.0 | 11.6µM* | -12.6% | -4.1%
Cc1ccc2c(c1)N(C(=O)CCC(=O)N1CCN(c3cccc(C)c3C)CC1)CCO2 | ? | 18.4µM* | -8.2 | 16.4µM* | -28.9% | 1.2%
Cc1ccc(CN2C(=O)C(C)Nc3ncnc(N4CCN(c5ccccn5)CC4)c32)cc1 (stereo not drawn) | ? | 18.4µM* | -2.4 | ? | -14.4% | -15.4%
O=C(CCNC(=O)N1CC(=O)Nc2ccccc21)NCc1ccccc1Cl | -0.6% | 13µM* | -7.5 | ? | 3.8% | 6.4%
COc1ccc(NC(=O)c2ccco2)cc1NC(=O)c1cc2ccccc2o1 | 14.2% | 14.6µM* | 11.4 | 23.1µM* | 2.3% | 3.5%
CC1CC(C)(C)CC2(C1)NC(=O)N(CC(=O)N1CCN(S(=O)(=O)c3cccc(Cl)c3Cl)CC1)C2=O (stereo not drawn) | -1.2% | ? | -22.3 | 18.4µM* | -22.6% | ?
Cc1ccc(CNC(=O)c2ccc(N3CCCC3=O)cc2)cc1 | 22.8% | -2.0% | -10.5 | -5.1% | 10.1% | -2.4%
COc1c(-c2ccc(O)cc2)oc2cc(O)cc(O)c2c1=O | -0.4% | ? | 58.3 | ? | -1.8% | -22.0%
CCN(CC)S(=O)(=O)c1ccc(NC2c3ccccc3C(=O)N2Cc2ccco2)cc1 (stereo not drawn) | -10.6% | 11.6µM* | -23.7 | 20.6µM* | -3.7% | ?
Cc1cc(C)n(-c2cc(N3CCN(S(=O)(=O)c4ccc(C)c(C)c4)CC3)ccc2[N+](=O)[O-])n1 | -6.6% | ? | -2.2 | 20.6µM* | -1.7% | 0.0%
SMILES | HT1080NT lethal | DT40 TDP1 no CPT | IL-1B inflam inh | TDP1 cell CPT | HT1080 IDH1KD tx | 12-LOX inh
Cc1cc(C)cc(NC(=O)CSc2oc(-c3cccs3)nc2S(=O)(=O)c2ccccc2)c1 | . | 5.8µM* | . | 20.6µM* | . | ?
Cc1ccc(NC(=O)C2C3CC/C=C\CC/C=C/CCC32)cc1C (stereo not drawn) | . | . | . | . | . | -31.0%
CC(C)NC(=O)c1nc(-c2cccc(C(F)(F)F)c2)c2cnccn12 | . | . | . | . | . | 8.3%
CC(=O)Nc1ccc(S(=O)(=O)Nc2nc3ccc(C)cc3s2)cc1 | -2.6% | -5.0% | 24.9 | 2.2% | -2.7% | -8.0%
CCOC(=O)[C@@H]1[C@H]2COc3ccc(Br)cc3[C@@H]2N2C(=O)N(c3ccc(F)cc3)C(=O)[C@@]12C | -6.9% | ? | 11.9 | ? | 2.6% | -2.0%
CCC/C=C/c1ccc(CN2C(C(C)C)C(=O)N(Cc3cn(CCC4OCCO4)nn3)CCS2(=O)=O)cc1 (stereo not drawn) | ? | 13µM* | -12.3 | ? | ? | ?
COc1ccc(C2=NN3C(=O)c4c(ccc(OC)c4OC)C3C2)cc1 (stereo not drawn) | 10.6% | ? | -2.6 | -28.7% | 5.1% | 29.0%
COc1cc(NC(=O)C2(C#N)CCCC2)c(OC)cc1NC(=O)c1ccccc1 | . | . | . | . | . | 76.6%
CCCCn1c(=NC(C)=O)c(C#N)cc2c(=O)n3cccc(C)c3nc21 | 3.9% | 18.4µM* | 60.3 | -29.4% | -4.0% | -3.5%
COC[C@H]1CCCN1C(=O)C[C@@H]1O[C@H](CNC(=O)Nc2ccccc2)[C@@H](O)[C@H]1O | . | . | . | . | . | 6.3%[176 µM]
